# Active and inactive are the calls of the source.
# Tests used:
# [1] = binders of probe aFSTL3 on microarray, primary screen, stem cell growth factor project, biochemical, small-molecule microarray, fluorescence 635/667 (AID 1064); details: higher = more signal;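 note: measures binding of the biotinylated anti-FSTL3 antibody to printed compounds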
# [2] = binders from COS7 lysate, DM2A8 probe, primary screen, torsin A project, cell lysate, small-molecule microarray, fluorescence 635/667 (AID 1065); details: higher = more signal, COS7 lysate expressing mutant human TOR1A
# [3] = binders of probe aFGF2 on microarray, primary screen, stem cell growth factor project, biochemical, small-molecule microarray, fluorescence 635/667 (AID 1067); details: higher = more signal;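 note: measures binding of biotinylated aFGF2 protein to printed compounds on slides; z-score merges feature fluorescence and signal-to-noise across triplicate slides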
# [4] = binders of probe aFGF10 on microarray, primary screen, stem cell growth factor project, biochemical, small-molecule microarray, fluorescence 635/667 (AID 1071); details: higher = more signal;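 note: score merges 667 nm spot intensity and signal to noise from triplicate slides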
# [5] = target: Neurogenic locus notch homolog protein 2 (Homo sapiens) (UniProt Q04721); assay: Notch2 binders on small-molecule microarrays, primary screen, biochemical, small-molecule microarray, 635 nm fluorescence, stem cell growth factors (AID 1073); details: Notch2 binding, higher = more signal
# [6] = target: Pro-neuregulin-1, membrane-bound isoform (Homo sapiens) (UniProt Q02297); assay: NRG1 binders on small-molecule microarrays, primary screen, psychiatric disease protein project, biochemical, small-molecule microarray, fluorescence 635/667 (AID 1075); details: NRG1 binding, 635 nm fluorescence, higher = more signal;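 note: score combines 667 nm spot fluorescence with signal to noise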
# [7] = tested on: Neuregulin-1 EGF-like domain; assay: binders of neuregulin-1 EGF-like domain, primary screen, biochemical, small-molecule microarray, 635 nm fluorescence (AID 1081); details: small-molecule microarray binding, higher = more signal;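 note: binding of the protein to compounds printed on small-molecule microarray slides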
# [8] = FRG1 promoter luciferase signal modulators, primary screen, FRG1 inhibition for FSHD, cell-based, C2C12 myotubes, firefly/Renilla luciferase, luminescence (AID 1084); details: higher = more signal, called active from +8 up or from −8 down
# [9] = binders of probe aFST on microarray, primary screen, stem cell growth factor project, biochemical, small-molecule microarray, fluorescence 635/667 (AID 1086); details: higher = more signal;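 note: score merges 667 nm fluorescence with signal-to-noise of each printed compound spot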
# [10] = binders of probe aHhip on microarray, primary screen, stem cell growth factor project, biochemical, small-molecule microarray, fluorescence 635/667 (AID 1087); details: higher = more signal;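 note: score merges spot fluorescence at 667nm with spot signal to noise ratio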
# [11] = tested on: PRMT1 (protein arginine N-methyltransferase 1); assay: PRMT1 binders on small-molecule microarrays, primary screen, biochemical, small-molecule microarray, 635 nm fluorescence (AID 1088); details: small-molecule microarray binding, higher = more signal;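 note: binding of Prmt1 protein to compounds spotted on small-molecule microarray slides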
# [12] = yeast growth modulation, basal conditions, primary screen, YJM789 clinical isolate, OD600, 24 h (AID 1089);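 note: growth of clinical yeast isolate S. cerevisiae YJM 789 seeded 1000 cells per well; test concentration not given here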; details: S. cerevisiae YJM789 growth, higher = more signal, called active from +8 up or from −8 down
# [13] = fission yeast growth modulation, primary screen, strain 972, OD600, 24 h, no modulator (AID 1090);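 note: basal condition with compound alone and no growth modifier present; test concentration not given here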; details: S. pombe 972 growth, higher = more signal, called active from +8 up or from −8 down
# [14] = S. cerevisiae growth modulation with rapamycin, primary screen, strain BY4716, OD600, 96 h (AID 1091); details: higher = more signal, called active from +8 up or from −8 down; note: test concentration not given here
# [15] = target: Torsin-1A-interacting protein 2 (Homo sapiens) (UniProt Q8NFQ8); assay: LULL1 binders on small-molecule microarray, primary screen, cell lysate, human LULL1 lysate, 635/667 nm fluorescence (AID 1092); details: hLULL1 lysate binding, 635 nm fluorescence, higher = more signal;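 note: probe is lysate of COS7 cells overexpressing human LULL1; score merges per-feature 667 nm fluorescence with signal-to-noise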
# [16] = E. coli growth modulation, two-sided OD650, primary screen, E. coli filamentation project, strain DRC41, 24 h (AID 1093); details: OD650, 24 h, higher = more signal, called active from +8 up or from −8 down;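 note: MC1000 strain lacking acrAB efflux and sulA so SOS filamentation is blocked; test concentration not given here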
# [17] = small-molecule microarray binders of probe aLefty2, primary screen, biochemical, biotinylated probe, 635/667 nm fluorescence (AID 1094); details: higher = more signal;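 note: score merges spot fluorescence near 667 nm with spot signal-to-noise ratio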
# [18] = tested on: Noggin (protein binding on small-molecule microarray); assay: Noggin binders on small-molecule microarray, primary screen, biochemical, 635/667 nm fluorescence (AID 1095); details: 635 nm fluorescence, higher = more signal;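 note: score merges 667 nm feature fluorescence with signal to noise over triplicate slides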
# [19] = target: Neurogenic locus notch homolog protein 3 (Homo sapiens) (UniProt Q9UM47); assay: NOTCH3 binders on small-molecule microarray, primary screen, biochemical, 635/667 nm fluorescence (AID 1096); details: NOTCH3 binding, 635 nm fluorescence, higher = more signal
# [20] = small-molecule microarray binders of probe aEGFR, primary screen, biochemical, biotinylated probe, 635/667 nm fluorescence (AID 1097); details: higher = more signal;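 note: probe is a biotinylated anti-EGFR antibody binding compounds printed on slides; score combines fluorescence near 667 nm and signal to noise of each spot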
# Neurogenic locus notch homolog protein 2 (Homo sapiens), sequence (Q04721 whole entry, looked up, canonical isoform): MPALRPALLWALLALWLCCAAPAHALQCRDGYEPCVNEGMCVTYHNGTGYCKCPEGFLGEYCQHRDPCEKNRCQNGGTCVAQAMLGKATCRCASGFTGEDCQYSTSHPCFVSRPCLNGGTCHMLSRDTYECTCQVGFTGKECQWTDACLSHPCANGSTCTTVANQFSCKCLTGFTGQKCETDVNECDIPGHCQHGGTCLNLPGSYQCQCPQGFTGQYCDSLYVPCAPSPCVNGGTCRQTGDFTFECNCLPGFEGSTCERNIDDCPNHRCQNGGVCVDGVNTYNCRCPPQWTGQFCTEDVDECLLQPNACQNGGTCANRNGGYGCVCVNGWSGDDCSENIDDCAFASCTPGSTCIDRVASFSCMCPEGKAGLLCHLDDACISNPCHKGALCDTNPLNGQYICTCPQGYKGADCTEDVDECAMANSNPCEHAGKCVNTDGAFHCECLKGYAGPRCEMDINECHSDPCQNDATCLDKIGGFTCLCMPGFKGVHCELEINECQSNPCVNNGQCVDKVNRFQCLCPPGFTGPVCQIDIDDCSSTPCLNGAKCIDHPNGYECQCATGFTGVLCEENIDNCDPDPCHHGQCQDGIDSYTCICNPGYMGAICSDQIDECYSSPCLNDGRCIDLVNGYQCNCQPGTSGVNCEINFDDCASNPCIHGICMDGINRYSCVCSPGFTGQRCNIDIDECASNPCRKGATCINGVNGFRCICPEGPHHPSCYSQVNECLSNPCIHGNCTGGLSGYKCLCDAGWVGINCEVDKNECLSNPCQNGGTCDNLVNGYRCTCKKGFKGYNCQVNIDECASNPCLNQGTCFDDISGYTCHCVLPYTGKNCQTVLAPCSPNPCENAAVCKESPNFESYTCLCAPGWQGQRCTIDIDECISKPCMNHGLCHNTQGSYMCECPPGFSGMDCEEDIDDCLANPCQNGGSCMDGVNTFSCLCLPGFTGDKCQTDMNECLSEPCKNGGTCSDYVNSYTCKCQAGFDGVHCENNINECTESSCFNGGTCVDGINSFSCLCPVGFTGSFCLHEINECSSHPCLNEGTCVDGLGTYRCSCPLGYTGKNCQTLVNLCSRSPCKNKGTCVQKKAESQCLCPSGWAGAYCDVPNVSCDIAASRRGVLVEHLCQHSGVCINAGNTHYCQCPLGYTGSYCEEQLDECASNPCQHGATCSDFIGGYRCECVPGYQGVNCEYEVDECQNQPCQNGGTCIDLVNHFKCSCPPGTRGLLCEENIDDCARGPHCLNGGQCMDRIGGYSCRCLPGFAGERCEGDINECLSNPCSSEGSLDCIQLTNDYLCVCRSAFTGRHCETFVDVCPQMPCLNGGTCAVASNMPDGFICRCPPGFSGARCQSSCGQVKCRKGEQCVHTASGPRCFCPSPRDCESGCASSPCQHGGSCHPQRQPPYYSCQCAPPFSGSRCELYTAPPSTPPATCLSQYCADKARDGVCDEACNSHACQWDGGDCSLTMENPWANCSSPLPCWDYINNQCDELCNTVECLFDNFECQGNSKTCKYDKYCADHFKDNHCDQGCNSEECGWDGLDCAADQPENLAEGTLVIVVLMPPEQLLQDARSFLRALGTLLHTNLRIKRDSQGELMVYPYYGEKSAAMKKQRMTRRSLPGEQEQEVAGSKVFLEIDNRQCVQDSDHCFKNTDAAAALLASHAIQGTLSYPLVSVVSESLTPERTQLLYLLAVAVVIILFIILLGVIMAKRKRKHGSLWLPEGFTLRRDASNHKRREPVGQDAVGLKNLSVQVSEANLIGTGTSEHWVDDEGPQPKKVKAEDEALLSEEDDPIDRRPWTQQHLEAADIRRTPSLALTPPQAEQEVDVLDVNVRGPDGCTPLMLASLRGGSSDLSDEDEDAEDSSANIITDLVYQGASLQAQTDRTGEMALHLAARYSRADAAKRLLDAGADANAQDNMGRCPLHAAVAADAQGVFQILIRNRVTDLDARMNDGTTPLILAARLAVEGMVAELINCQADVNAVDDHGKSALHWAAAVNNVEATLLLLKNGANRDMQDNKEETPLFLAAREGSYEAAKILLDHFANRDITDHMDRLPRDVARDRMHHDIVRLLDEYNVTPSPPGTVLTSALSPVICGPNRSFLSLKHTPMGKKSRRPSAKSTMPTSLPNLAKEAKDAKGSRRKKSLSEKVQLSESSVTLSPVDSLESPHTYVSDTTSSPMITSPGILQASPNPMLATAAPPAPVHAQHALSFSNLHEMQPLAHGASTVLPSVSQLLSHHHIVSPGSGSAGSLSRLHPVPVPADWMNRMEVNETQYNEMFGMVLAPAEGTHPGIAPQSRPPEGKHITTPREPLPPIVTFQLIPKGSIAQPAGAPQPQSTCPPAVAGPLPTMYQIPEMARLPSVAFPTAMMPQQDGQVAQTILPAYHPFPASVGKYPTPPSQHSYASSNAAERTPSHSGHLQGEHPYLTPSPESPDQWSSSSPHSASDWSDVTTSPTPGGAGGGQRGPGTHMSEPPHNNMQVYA
# Torsin-1A-interacting protein 2 (Homo sapiens), sequence (Q8NFQ8 whole entry, looked up): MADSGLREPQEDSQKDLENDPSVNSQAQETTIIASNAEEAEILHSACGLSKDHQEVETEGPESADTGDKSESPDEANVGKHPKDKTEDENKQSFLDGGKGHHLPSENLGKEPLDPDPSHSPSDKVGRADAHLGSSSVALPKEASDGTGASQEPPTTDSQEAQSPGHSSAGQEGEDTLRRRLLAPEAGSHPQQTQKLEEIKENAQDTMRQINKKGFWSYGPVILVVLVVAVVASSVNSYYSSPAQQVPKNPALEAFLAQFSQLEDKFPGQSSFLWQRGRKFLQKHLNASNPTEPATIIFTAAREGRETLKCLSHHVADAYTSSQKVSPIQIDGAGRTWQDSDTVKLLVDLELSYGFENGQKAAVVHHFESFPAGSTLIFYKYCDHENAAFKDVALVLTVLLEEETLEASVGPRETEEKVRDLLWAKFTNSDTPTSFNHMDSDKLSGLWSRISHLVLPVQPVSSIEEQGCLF
# Pro-neuregulin-1, membrane-bound isoform (Homo sapiens), sequence (Q02297 whole entry, looked up, the tested form may be a part, canonical isoform): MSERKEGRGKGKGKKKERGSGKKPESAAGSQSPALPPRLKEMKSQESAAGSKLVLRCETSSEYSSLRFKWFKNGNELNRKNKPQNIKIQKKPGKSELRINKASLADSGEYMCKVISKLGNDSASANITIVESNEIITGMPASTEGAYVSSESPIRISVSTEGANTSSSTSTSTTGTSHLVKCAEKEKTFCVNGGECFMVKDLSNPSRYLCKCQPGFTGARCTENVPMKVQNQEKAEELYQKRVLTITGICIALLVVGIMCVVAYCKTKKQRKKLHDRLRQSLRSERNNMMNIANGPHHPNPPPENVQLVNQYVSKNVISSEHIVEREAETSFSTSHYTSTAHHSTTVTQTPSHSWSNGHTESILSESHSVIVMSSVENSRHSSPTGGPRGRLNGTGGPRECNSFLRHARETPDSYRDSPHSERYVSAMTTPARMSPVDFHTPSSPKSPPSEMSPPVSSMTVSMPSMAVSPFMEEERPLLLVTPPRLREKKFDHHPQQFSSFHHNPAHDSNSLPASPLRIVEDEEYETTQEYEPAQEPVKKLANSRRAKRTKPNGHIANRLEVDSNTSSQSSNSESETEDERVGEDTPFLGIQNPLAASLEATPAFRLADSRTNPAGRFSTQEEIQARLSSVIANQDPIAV
structure (smiles),measurement,setting,value
CC(C)NC(=O)[C@@]1(C)c2ccccc2C(=O)N(C(C)C)[C@H]1c1ccc(CO)cc1,composite z-score,[1],-0.0225
same,composite z-score,[2],-0.953
same,composite z-score,[3],-0.153
same,composite z-score,[4],-0.564
same,composite z-score,[5],-0.792
same,composite z-score,[6],0.493
same,composite z-score,[7],-0.643
same,z-score,[8],-0.639 (inactive)
same,composite z-score,[9],-0.242
same,composite z-score,[10],-0.252
same,composite z-score,[11],1.45
same,z-score,[12],-0.501 (inactive)
same,z-score,[13],-1.63 (inactive)
same,z-score,[14],-0.471 (inactive)
same,composite z-score,[15],3.47
same,z-score,[16],-0.297 (inactive)
same,composite z-score,[17],-0.0466
same,composite z-score,[18],-0.781
same,composite z-score,[19],0.165
same,composite z-score,[20],-0.227
COc1ccc(C#Cc2ccc3c(c2)[C@]2(C(=O)N3)[C@H](C(=O)N3CCc4cc(OC)c(OC)cc4C3)[C@H]3C(=O)O[C@H](c4ccccc4)[C@H](c4ccccc4)N3[C@@H]2c2ccc(O)cc2)cc1,composite z-score,[1],-0.439
same,composite z-score,[2],0.606
same,composite z-score,[3],-0.0583
same,composite z-score,[4],0.282
same,composite z-score,[5],0.781
same,composite z-score,[6],1.27
same,composite z-score,[7],1.19
same,z-score,[8],1.57 (inactive)
same,composite z-score,[9],0.295
same,composite z-score,[10],-0.12
same,composite z-score,[11],1.57
same,z-score,[12],1.36 (inactive)
same,z-score,[13],1.14 (inactive)
same,z-score,[14],1.91 (inactive)
same,composite z-score,[15],2.28
same,z-score,[16],-0.384 (inactive)
same,composite z-score,[17],-0.143
same,composite z-score,[18],0.875
same,composite z-score,[19],1.01
same,composite z-score,[20],-0.0142
COc1ccc([Si](C)(C)[C@H]2[C@H](CCO)O[C@@]3(C(=O)N(Cc4cccc(N5CCCCC5=O)c4)c4ccccc43)[C@@H]2C)cc1,composite z-score,[1],-0.337
same,composite z-score,[2],0.154
same,composite z-score,[3],-0.081
same,composite z-score,[4],0.375
same,composite z-score,[5],0.87
same,composite z-score,[6],0.652
same,composite z-score,[7],1.2
same,z-score,[8],-2.32 (inactive)
same,composite z-score,[9],0.327
same,composite z-score,[10],0.176
same,composite z-score,[11],1.54
same,z-score,[12],2.01 (inactive)
same,z-score,[13],-1.99 (inactive)
same,z-score,[14],2.68 (inactive)
same,composite z-score,[15],1.56
same,z-score,[16],0.525 (inactive)
same,composite z-score,[17],-0.0732
same,composite z-score,[18],0.296
same,composite z-score,[19],0.896
same,composite z-score,[20],0.214
CO[C@H]1O[C@H](CO)[C@@H](OC(=O)Nc2ccccc2-c2ccccc2)[C@H](OC(=O)Nc2ccc3c(c2)OCO3)[C@@H]1OC(=O)Nc1ccc2c(c1)OCO2,composite z-score,[1],0.0632
same,composite z-score,[2],0.291
same,composite z-score,[3],0.0826
same,composite z-score,[4],0.733
same,composite z-score,[5],1.44
same,composite z-score,[6],1.62
same,composite z-score,[7],1.4
same,z-score,[8],5.64 (inactive)
same,composite z-score,[9],1.2
same,composite z-score,[10],0.141
same,composite z-score,[11],1.53
same,z-score,[12],2.06 (inactive)
same,z-score,[13],0.798 (inactive)
same,z-score,[14],6.35 (inactive)
same,composite z-score,[15],3.16
same,z-score,[16],0.0976 (inactive)
same,composite z-score,[17],-0.0269
same,composite z-score,[18],0.91
same,composite z-score,[19],1.07
same,composite z-score,[20],-0.0177
COCCOC(=O)N1C(=O)[C@@]2(c3ccccc31)[C@H](c1ccc(OCCO)cc1)N1[C@H](c3ccccc3)[C@H](c3ccccc3)OC(=O)[C@H]1[C@@H]2C(=O)Nc1nc2ccccc2s1,composite z-score,[1],-0.436
same,composite z-score,[2],-0.504
same,composite z-score,[3],-0.0848
same,composite z-score,[4],0.26
same,composite z-score,[5],0.829
same,composite z-score,[6],1.07
same,composite z-score,[7],1.25
same,z-score,[8],-0.567 (inactive)
same,composite z-score,[9],0.439
same,composite z-score,[10],0.154
same,composite z-score,[11],1.45
same,z-score,[12],0.405 (inactive)
same,z-score,[13],0.371 (inactive)
same,z-score,[14],2.33 (inactive)
same,composite z-score,[15],3.13
same,z-score,[16],1.16 (inactive)
same,composite z-score,[17],0.0305
same,composite z-score,[18],0.396
same,composite z-score,[19],1.13
same,composite z-score,[20],-0.0039
